What all share (assay): yeast three-hybrid, YBZ-1, SC-Leu-His + 0.5 mM 3-AT, 4 days
Holding throughout (details): tags: N-Gal4 AD-HA kept; label: inside an RPR1-promoter hybrid RNA with tandem MS2 sites; ssRNA

In one experiment the target is PUM1 PUF domain R1-RCM (Homo sapiens, UniProt Q14671 828-1176, S863R;R864C;Q867M). A digest of the protocol: (§1)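 Each repeat of the Pumilio-1 PUF domain was randomized at its three base-contacting residues, and these libraries were co-expressed from a centromeric plasmid with matching RNA elements in strain YBZ-1. After four days on SC-Leu (input) or SC-Leu-His + 0.5 mM 3-AT (selection), the repeat regions were PCR-amplified and Illumina-sequenced. The interaction score compares variant frequency between input and selection as a log change, computed in log2 with a pseudocount of 1 for absent variants.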

The target in the next experiment is PUM1 PUF domain R2-KCA (Homo sapiens, UniProt Q14671 828-1176, N899K;Y900C;Q903A). A digest of the protocol: as §1
The next experiment addresses PUM1 PUF domain R2-EWA (Homo sapiens, UniProt Q14671 828-1176, N899E;Y900W;Q903A). An outline of the steps:
as §1

A further experiment addresses PUM1 PUF domain R5-TRW (Homo sapiens, UniProt Q14671 828-1176, C1007T;Q1011W). An outline of the steps: as §1
The next experiment concerns the target PUM1 PUF domain R3-EFG (Homo sapiens, UniProt Q14671 828-1176, C935E;R936F;Q939G). An outline of the steps:
as §1

In another experiment the target is PUM1 PUF domain R3-SCQ (Homo sapiens, UniProt Q14671 828-1176, C935S;R936C). An outline of the steps:
as §1

The target in a further experiment is PUM1 PUF domain R3-SVE (Homo sapiens, UniProt Q14671 828-1176, C935S;R936V;Q939E). An outline of the steps: as §1
A further experiment concerns the target PUM1 PUF domain R3-STD (Homo sapiens, UniProt Q14671 828-1176, C935S;R936T;Q939D). A digest of the protocol:
as §1

The next experiment deals with PUM1 PUF domain R5-GKR (Homo sapiens, UniProt Q14671 828-1176, C1007G;R1008K;Q1011R). An outline of the steps: as §1
The target in the next experiment is PUM1 PUF domain R3-SWL (Homo sapiens, UniProt Q14671 828-1176, C935S;R936W;Q939L). A digest of the protocol:
as §1

The next experiment has as its target PUM1 PUF domain R8-KFG (Homo sapiens, UniProt Q14671 828-1176, N1122K;Y1123F;Q1126G). An outline of the steps: as §1
Another experiment deals with PUM1 PUF domain R8-TYC (Homo sapiens, UniProt Q14671 828-1176, N1122T;Q1126C). A digest of the protocol:
as §1

The target in another experiment is PUM1 PUF domain R8-RWL (Homo sapiens, UniProt Q14671 828-1176, N1122R;Y1123W;Q1126L). An outline of the steps: as §1
Another experiment has as its target PUM1 PUF domain R8-RWC (Homo sapiens, UniProt Q14671 828-1176, N1122R;Y1123W;Q1126C). An outline of the steps:
as §1

For a further experiment, the target named is PUM1 PUF domain R4-MPT (Homo sapiens, UniProt Q14671 828-1176, N971M;H972P;Q975T). A digest of the protocol: as §1
Another experiment addresses PUM1 PUF domain R5-DHK (Homo sapiens, UniProt Q14671 828-1176, C1007D;R1008H;Q1011K). A digest of the protocol: as §1
For a further experiment, the target named is PUM1 PUF domain R5-VYY (Homo sapiens, UniProt Q14671 828-1176, C1007V;R1008Y;Q1011Y). An outline of the steps: as §1
Another experiment addresses T1, PUM1 PUF domain R6-CWA (Homo sapiens, UniProt Q14671 828-1176, N1043C;Y1044W;Q1047A).
T1 sequence: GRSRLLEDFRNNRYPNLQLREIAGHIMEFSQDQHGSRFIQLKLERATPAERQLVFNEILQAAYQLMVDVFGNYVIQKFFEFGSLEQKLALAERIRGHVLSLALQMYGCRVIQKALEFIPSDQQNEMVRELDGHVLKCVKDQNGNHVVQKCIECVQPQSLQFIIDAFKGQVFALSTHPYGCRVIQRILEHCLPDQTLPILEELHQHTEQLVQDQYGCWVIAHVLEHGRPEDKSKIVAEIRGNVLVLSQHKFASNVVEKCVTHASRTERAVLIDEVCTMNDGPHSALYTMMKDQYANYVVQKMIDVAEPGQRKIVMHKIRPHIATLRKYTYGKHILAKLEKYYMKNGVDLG
An outline of the steps:
as §1

The target in another experiment is PUM1 PUF domain R3-VRF (Homo sapiens, UniProt Q14671 828-1176, C935V;Q939F). A digest of the protocol: as §1
A further experiment addresses PUM1 PUF domain R4-SLY (Homo sapiens, UniProt Q14671 828-1176, N971S;H972L;Q975Y). An outline of the steps: as §1

Chain of PUM1 PUF domain R2-KCA (Q14671 828-1176 N899K/Y900C/Q903A): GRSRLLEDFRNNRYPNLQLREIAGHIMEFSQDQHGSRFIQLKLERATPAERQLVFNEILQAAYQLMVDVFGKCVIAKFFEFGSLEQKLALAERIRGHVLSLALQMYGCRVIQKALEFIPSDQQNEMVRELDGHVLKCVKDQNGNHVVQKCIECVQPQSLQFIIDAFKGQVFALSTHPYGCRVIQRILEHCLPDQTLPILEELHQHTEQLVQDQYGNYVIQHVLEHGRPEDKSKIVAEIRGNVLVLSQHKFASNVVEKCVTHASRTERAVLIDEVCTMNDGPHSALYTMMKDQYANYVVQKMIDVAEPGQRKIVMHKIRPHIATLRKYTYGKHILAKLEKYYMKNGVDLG
Chain of PUM1 PUF domain R8-TYC (Q14671 828-1176 N1122T/Q1126C): as the sequence (Q14671 828-1176 N899K/Y900C/Q903A) above, with K72N, C73Y, A76Q, N295T, Q299C counted along it

On to “GGCUAGAACUAGUGGAUCCCCCGGCGCCCGGCGGCUCGAGCCCGGGUAAGUGUAAAUGGUCUGCAUGCCGCCGGGCGCCAUGCCUGCAGGUCGACUCUAGAAAACAUG”, for which the binding signal with PUM1 PUF domain R1-RCM is 0.08 log2 enrichment (interaction score).

Regarding “GGCUAGAACUAGUGGAUCCCCCGGCGCCCGGCGGCUCGAGCCCGGGUAAGUGUAAAGAGUCUGCAUGCCGCCGGGCGCCAUGCCUGCAGGUCGACUCUAGAAAACAUG”, the results for the binding signal with PUM1 PUF domain R2-KCA and in the experiment with PUM1 PUF domain R2-EWA were 3.39 log2 enrichment (interaction score) and 2.1 log2 enrichment (interaction score), respectively.

In the case of “GGCUAGAACUAGUGGAUCCCCCGGCGCCCGGCGGCUCGAGCCCGGGUAAGUGUAAAAAGUCUGCAUGCCGCCGGGCGCCAUGCCUGCAGGUCGACUCUAGAAAACAUG”, the binding signal in the experiment with PUM1 PUF domain R2-EWA is 5.74 log2 enrichment (interaction score).

With “GGCUAGAACUAGUGGAUCCCCCGGCGCCCGGCGGCUCGAGCCCGGGUAAGUGUGAAUAGUCUGCAUGCCGCCGGGCGCCAUGCCUGCAGGUCGACUCUAGAAAACAUG”, the binding signal with PUM1 PUF domain R5-TRW is 0.38 log2 enrichment (interaction score).

For “GGCUAGAACUAGUGGAUCCCCCGGCGCCCGGCGGCUCGAGCCCGGGUAAGUGUAAGUAGUCUGCAUGCCGCCGGGCGCCAUGCCUGCAGGUCGACUCUAGAAAACAUG”, the binding signal with PUM1 PUF domain R3-EFG is 4.12 log2 enrichment (interaction score); in the experiment with PUM1 PUF domain R3-SCQ it was 2.27 log2 enrichment (interaction score); with PUM1 PUF domain R3-SVE it was 4.64 log2 enrichment (interaction score); with PUM1 PUF domain R3-STD, 2.07 log2 enrichment (interaction score).

Turning to “GGCUAGAACUAGUGGAUCCCCCGGCGCCCGGCGGCUCGAGCCCGGGUAAGUGUUAAUAGUCUGCAUGCCGCCGGGCGCCAUGCCUGCAGGUCGACUCUAGAAAACAUG”, the binding signal with PUM1 PUF domain R5-GKR was 2.96 log2 enrichment (interaction score).

As for “GGCUAGAACUAGUGGAUCCCCCGGCGCCCGGCGGCUCGAGCCCGGGUAAGUGUAAAUCGUCUGCAUGCCGCCGGGCGCCAUGCCUGCAGGUCGACUCUAGAAAACAUG”, the binding signal in the experiment with PUM1 PUF domain R1-RCM was 2.75 log2 enrichment (interaction score).

In the case of “GGCUAGAACUAGUGGAUCCCCCGGCGCCCGGCGGCUCGAGCCCGGGUAAGUGUAAUUAGUCUGCAUGCCGCCGGGCGCCAUGCCUGCAGGUCGACUCUAGAAAACAUG”, the binding signal was 3.8 log2 enrichment (interaction score) with PUM1 PUF domain R3-EFG, 1.78 log2 enrichment (interaction score) with PUM1 PUF domain R3-SWL and 1.65 log2 enrichment (interaction score) in the experiment with PUM1 PUF domain R3-SCQ.

Consider “GGCUAGAACUAGUGGAUCCCCCGGCGCCCGGCGGCUCGAGCCCGGGUAAGGGUAAAUAGUCUGCAUGCCGCCGGGCGCCAUGCCUGCAGGUCGACUCUAGAAAACAUG”, for which the binding signal in the experiment with PUM1 PUF domain R8-KFG was 4.73 log2 enrichment (interaction score).

For the sequence “GGCUAGAACUAGUGGAUCCCCCGGCGCCCGGCGGCUCGAGCCCGGGUAAGCGUAAAUAGUCUGCAUGCCGCCGGGCGCCAUGCCUGCAGGUCGACUCUAGAAAACAUG”, the binding signal in the experiment with PUM1 PUF domain R8-TYC is 2.53 log2 enrichment (interaction score); in the experiment with PUM1 PUF domain R8-KFG, 2.54 log2 enrichment (interaction score); with PUM1 PUF domain R8-RWL, 6.58 log2 enrichment (interaction score); with PUM1 PUF domain R8-RWC, 4.12 log2 enrichment (interaction score).

For the sequence “GGCUAGAACUAGUGGAUCCCCCGGCGCCCGGCGGCUCGAGCCCGGGUAAGUGUAUAUAGUCUGCAUGCCGCCGGGCGCCAUGCCUGCAGGUCGACUCUAGAAAACAUG”, the binding signal with PUM1 PUF domain R4-MPT was 2.81 log2 enrichment (interaction score).

On to “GGCUAGAACUAGUGGAUCCCCCGGCGCCCGGCGGCUCGAGCCCGGGUAAGUGUAACUAGUCUGCAUGCCGCCGGGCGCCAUGCCUGCAGGUCGACUCUAGAAAACAUG”, for which, in the experiment with PUM1 PUF domain R3-EFG, the binding signal is 2.94 log2 enrichment (interaction score).

Consider “GGCUAGAACUAGUGGAUCCCCCGGCGCCCGGCGGCUCGAGCCCGGGUAAGUGUCAAUAGUCUGCAUGCCGCCGGGCGCCAUGCCUGCAGGUCGACUCUAGAAAACAUG”, for which the binding signal with PUM1 PUF domain R5-GKR is 6.15 log2 enrichment (interaction score).

Take “GGCUAGAACUAGUGGAUCCCCCGGCGCCCGGCGGCUCGAGCCCGGGUAAGUGUAAAUAGUCUGCAUGCCGCCGGGCGCCAUGCCUGCAGGUCGACUCUAGAAAACAUG”: the binding signal in the experiment with PUM1 PUF domain R3-EFG is 4.8 log2 enrichment (interaction score); with PUM1 PUF domain R5-DHK, 2.94 log2 enrichment (interaction score); with PUM1 PUF domain R5-VYY it was 2.98 log2 enrichment (interaction score); with PUM1 PUF domain R3-SWL, 3.24 log2 enrichment (interaction score); in the experiment with PUM1 PUF domain R6-CWA, 4.17 log2 enrichment (interaction score); with PUM1 PUF domain R8-KFG it was 6.69 log2 enrichment (interaction score). Besides, the binding signal with PUM1 PUF domain R4-MPT is 3.73 log2 enrichment (interaction score); with PUM1 PUF domain R5-TRW it was 2.78 log2 enrichment (interaction score); with PUM1 PUF domain R8-RWL, 5.06 log2 enrichment (interaction score); with PUM1 PUF domain R3-VRF, 4.4 log2 enrichment (interaction score); in the experiment with PUM1 PUF domain R4-SLY, 2.48 log2 enrichment (interaction score); in the experiment with PUM1 PUF domain R5-GKR, 1.48 log2 enrichment (interaction score). For the same sequence, in the experiment with PUM1 PUF domain R8-RWC, the binding signal is 4.9 log2 enrichment (interaction score).
